# Source: PubChem (National Center for Advancing Translational Sciences (NCATS))
# IMPase cell inh: membrane-permeable compound that blocks inositol monophosphatase; CHO-M1 cells, IP1 accumulation, HTRF TR-FRET ratio; inhibition (IP1 accumulation), % at 46.1 µM; 120,000 tested, under 10 active; active = well fitted curve in the direction sought with a large enough effect in the signal ratio, not every such curve was filed as active; inconclusive = small, poorly fitted or top-dose-only effect, or a change in a side signal; inactive = no such curve, though single readings can be large or run the other way; the % refers to the signal ratio;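 also: cells stimulated with carbachol in lithium chloride buffer; plate controls were DMSO basal wells for no effect and reference inhibitor wells for full effect; higher means more IMPase inhibition seen as more IP1 and lower FRET ratio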
# Target sequence (P97697 whole entry, looked up): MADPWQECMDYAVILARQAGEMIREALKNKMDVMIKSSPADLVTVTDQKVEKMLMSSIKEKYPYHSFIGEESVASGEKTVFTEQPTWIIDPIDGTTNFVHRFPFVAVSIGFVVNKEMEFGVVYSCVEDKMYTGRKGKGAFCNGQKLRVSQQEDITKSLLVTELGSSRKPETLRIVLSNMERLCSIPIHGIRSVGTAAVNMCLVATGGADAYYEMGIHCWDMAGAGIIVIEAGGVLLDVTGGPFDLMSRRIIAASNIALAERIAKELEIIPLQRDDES
#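 The IP-One HTRF competitive assay in carbachol-stimulated CHO-M1 cells quantifies cellular IP1. Compounds spanned up to 46 uM final, and activity is expressed as AC50 from concentration-response fits of the ratio and donor data.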
# Lamin A splicing: changes lamin A minigene splicing in HeLa cells. HeLa LMNA splicing GFP/RFP minigene ratio, 48 h. Potency, µM (doses to about 46.1 µM), for the others: top-dose ratio change, negative = inhibition, usual class: inhibitors. 200,000 compounds, 0.01% hits. AID 1487; active = well fitted inhibition curve with a large enough effect in the signal ratio, with a control signal flat, not every such curve was filed as active; inconclusive = small, poorly fitted or top-dose-only effect, or effect the other way, or a change in a side signal; the % refers to the signal ratio; also: potency is read from the fitted curve at half-maximal effect
#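 S3 HeLa cells stably expressing lamin A-EGFP splicing minigene plus DsRed2, 600 cells/well, 48 h compound exposure at 37C. Laser-scanning cytometry; analysed as GFP (500-530 nm)/RFP (575-640 nm) total intensity ratio; 0.5% DMSO vehicle.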
# Luc counter: counter-screen: inhibitors of Kinase-Glo firefly luciferase; Kinase-Glo luciferase, ATP luminescence, 8 min; Potency, µM (top dose mostly 38.3 µM), for the others: top-dose activity change, negative = inhibition, actives largely listed as inhibitors; 200,000 compounds, 0.28% hits; AID 1379; active = well fitted inhibition curve with a large enough effect; inconclusive = small, poorly fitted or top-dose-only effect; also: potency is read from the fitted curve at half-maximal effect; nearly all actives have a fitted effect of over 60% in size
#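 Compound is pinned into ATP-containing buffer (10 uM ATP, imidazole pH 7.2, 7 mM MgCl2). Kinase-Glo luciferase reagent is then added. Light output is recorded following an 8-min room-temperature incubation.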
# ALDH1A1 inh: inhibitors of human aldehyde dehydrogenase 1A1. P00352. Purified ALDH1A1, NADH fluorescence, propionaldehyde substrate. Potency, µM (top dose mostly 75.3 µM), inactives show at the top dose activity, negative = inhibition, usual class: inhibitors. 220,000 compounds, 7.3% hits. AID 1030;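 also: potency is read from the fitted curve at half-maximal effect; plate controls were no enzyme wells and a reference inhibitor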
# Target sequence (P00352 whole entry, looked up): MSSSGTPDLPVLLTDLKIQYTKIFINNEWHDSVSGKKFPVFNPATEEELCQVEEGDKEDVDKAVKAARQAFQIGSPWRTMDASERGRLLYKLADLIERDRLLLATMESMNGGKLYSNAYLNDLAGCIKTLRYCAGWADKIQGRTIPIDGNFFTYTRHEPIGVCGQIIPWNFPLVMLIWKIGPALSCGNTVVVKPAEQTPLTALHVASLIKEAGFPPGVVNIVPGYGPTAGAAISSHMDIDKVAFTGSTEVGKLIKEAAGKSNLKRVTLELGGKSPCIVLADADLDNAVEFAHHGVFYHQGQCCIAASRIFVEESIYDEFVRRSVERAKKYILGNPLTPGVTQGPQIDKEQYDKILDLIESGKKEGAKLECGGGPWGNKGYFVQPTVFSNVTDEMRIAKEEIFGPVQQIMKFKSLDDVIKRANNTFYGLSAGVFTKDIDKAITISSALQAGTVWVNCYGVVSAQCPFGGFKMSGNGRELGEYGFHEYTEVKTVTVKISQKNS
# PNC assembly inh: blocks assembly of the perinucleolar compartment. activity change (PNC), negative = inhibition, % at 10 µM. PC3M PTB-GFP, PNC prevalence imaging, 16 h; active compounds read low. 140,000 compounds, 3.1% hits;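 active = readout at or below -70, meaning at least 70% loss of cells showing the perinucleolar compartment, a nuclear body marking cancer cells; inconclusive = readout between -30 and a set limit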;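 also: plate controls were DMSO wells for no effect and camptothecin positive control wells for full effect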
#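 PC3M cells stably expressing PTB-GFP, 750–1000 cells/well, treated 16 h at 37 °C with compound (23 nl of library stock), in duplicate. After paraformaldehyde fixation and Hoechst stain, imaged at 20x; PNC prevalence scored by image analysis.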
# HPGD inh: HPGD (human) dehydrogenase inhibition. P15428. purified HPGD, NADH fluorescence kinetic, PGE2 substrate. Potency, µM, without a hit: at the highest dose activity change, negative = inhibition, hits mostly inhibitors. 150,000 compounds, 4.3% hits. AID 894; also: potency is read from the fitted curve at half-maximal effect
#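 20 nM HPGD preincubated 15 min at room temperature with compound in 50 mM Tris-HCl pH 8, 0.01% Tween 20. Started with 1 mM NAD+ and 30 uM prostaglandin E2; NADH fluorescence (360/450 nm) read 5 times over 30-s intervals, last minus first.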
# * marks the source's active call; other numbers are inactive results; ? = inconclusive; / = no result given; [ ] = another dose, or the depositor's remark. Only some compounds are listed: those with a hit (about 10% of all), similar ones and a draw of the others. Unless noted, calls follow the shape of the dose curve; as a rule, active = well fitted inhibition curve with a large enough effect (not every such curve was filed as active); inconclusive = small, poorly fitted or top-dose-only effect, or another doubt; inactive = no such curve, though single readings can be large or run the other way. Unless noted, % is scaled to controls: 0 for no effect and ±100 for the full control effect.
SMILES,IMPase cell inh,Lamin A splicing,Luc counter,ALDH1A1 inh,PNC assembly inh,HPGD inh
COc1cccc([C@@H]2Oc3ccc(OC)cc3C(=O)[C@H]2OC(=O)Nc2ccc(C)c(Br)c2)c1,/,/,-2.7%,?,/,-14.2%
COc1ccc(CNC(=O)c2oc3c(c2C)-c2nn(Cc4ccccc4Cl)cc2CC3)cc1,/,6.2%[46 µM],/,/,/,/
COc1cccc(N2CC(NC(=O)c3ccc4c(c3)OCO4)CC2=O)c1 (stereo not given),/,4.1%[46 µM],/,/,/,/
Cc1nnn(C23CC4CC(CC(C(=O)NN)(C4)C2)C3)n1,/,-5.3%,-2.1%,1.41µM*,-113.8*,2.3%
N#C/C(=C\c1cccc([N+](=O)[O-])c1)C(=O)Nc1cccnc1,/,/,3.3%,11.2µM*,/,/
O=C(CSc1nnnn1-c1ccccc1)N1CCc2ccccc2C1,0.6,-3.2%,3.8%,20µM*,-24.7,-9.7%
CCN(CC)CCCCNC(=O)c1ccc(Cc2nc3ccccc3[nH]2)cc1,/,/,-4.5%,-0.4%,/,-2.9%
N#Cc1ccccc1CN1C(=O)S/C(=C/c2cccn2-c2ccc(C(=O)O)cc2)C1=O,-0.1,10.7%,-3.1%,0.501µM*,?,28.2µM*
CCn1c(SCC(=O)Nc2sc3c(c2C#N)CCCC3)nnc1-c1ccncc1,?,-16.2%,1.5%,17.8µM*,2.1,-8.6%
CC/C(C)=N/NC(=O)c1[nH]c2ccc(C)cc2c1-c1ccccc1,/,/,-3.7%,?,/,/
O=C(NCc1cccnc1)c1cccc(C(F)(F)F)c1,6.8[1.84 µM],-3.9%,5.4%,6.9%,-94.1*,-1.1%
COc1ccc(-c2nc(SCC(=O)Nc3c(C)cc(C)cc3C)n[nH]2)cc1,/,17.1%[46 µM],/,/,/,/
CN(C)/C=N/C1=C(C#N)C(c2cccs2)c2ccc3ccccc3c2O1 (stereo not given),/,/,1.6%,0.316µM*,/,/
C/C(=N\OC(=O)c1ccc(F)cc1)c1nccs1,-1.0,-0.1%,-26.3%,1.6%,?,-14.8%
N#CCCn1c(=O)c(-c2cccc(C#N)c2)nc2cnc(N3CCOCC3)nc21,/,5.2%,/,?,/,/
Clc1ccc(/C(Cc2nc3ccccc3[nH]2)=N\Nc2ccccc2)cc1,/,/,/,4.47µM*,/,/
CCCCCCC(=O)Cc1cc(OC)c(OC)cc1/C=C(/C(C)=O)C(=O)OC,/,/,/,-1.5%[13.5 µM],/,/
O=C(N/N=C1/CCSC1)c1cccc([N+](=O)[O-])c1,/,0.4%,1.9%,?,2.4,-16.5%
COc1ccc(N=C/C=C2/C=C(c3ccccc3)OC(C)(C)O2)cc1,/,?,-2.5%,1.41µM*,/,/
Cc1cc(O)c2c(-c3ccccc3)cc(=O)oc2c1,10.7,-6.2%,3.1%,?,?,-14.0%
COc1ccc(OC)c(-n2c(SCC(N)=O)nnc2-c2c[nH]c3ccccc23)c1,0.8,4.4%,-5.6%,3.9%,22.7,-16.0%
CCOCCOc1nc(C)cc(C)c1S(=O)(=O)c1ccccc1C,/,4.1%[46 µM],1.2%,0.3%,/,/
Cc1ccc(O)c(C(=O)c2cnc3c(c2)COc2ccc(C)cc2-3)c1,14.4,?,-0.5%,-4.1%,?,17.8µM*
CN1CCN(C(=O)c2ccc(N3CCCC3=O)cc2)CC1,2.6,0.4%,-1.4%,7.4%,39.0,12.6µM*
COc1ccc(N2C(C)=CS/C2=C(/C#N)c2nnc(N3CCOCC3)n2-c2ccccc2)cc1,3.4,3.2%,6.5%,22.4µM*,6.9,-6.4%
SMILES,IMPase cell inh,Lamin A splicing,Luc counter,ALDH1A1 inh,PNC assembly inh,HPGD inh
CCOC(=O)c1ccc(CC2S/C(=C(\C#N)C(C)=O)NC2=O)cc1 (stereo not given),-3.4,?,-1.5%,-13.7%,-26.5,14.1µM*
CC(=O)OCCC(C)CCC=C(C)C (stereo not given),/,5.3%,-3.3%,-8.3%,/,-9.6%
COc1ccccc1CNC(=O)C1CCN(c2nc3ccc(Cl)cc3[nH]2)CC1,/,-14.4%[46 µM],/,/,/,/
O=Cc1ccccc1Oc1nc(N2CCOCC2)nc(N2CCOCC2)n1,/,-22.7%[46 µM],-1.5%,?,/,/
O=C(CSc1nnc(-c2cccnc2)o1)Oc1ccccc1,0.6,2.1%,0.1%,?,-24.8,-12.2%
Cc1ccc(-n2c(-c3ccccc3)n[nH]c2=S)cc1,-13.6,-1.4%,5.1%,31.6µM*,-4.6,?
COc1ccc(NC(=O)C(C)NS(=O)(=O)c2ccccc2)cc1Cl (stereo not given),9.3,-16.3%,1.3%,?,43.9,-2.6%
COC(=O)C1=C(C)OC(N)=C(C#N)C1c1cc(C)sc1C (stereo not given),-6.7,5.5%,3.7%,?,?,28.2µM*
Cc1cc(=O)oc2cc(OCC(=O)N3CCOCC3)ccc12,-3.9,2.6%,2.1%,?,-100.0*,?
O=C(NCc1ccccn1)c1cc(-c2ccccc2Cl)nc2ccccc12,/,-6.7%,0.9%,-10.5%,-88.1*,-15.7%
NC(N)=O,/,?,-1.4%,6.8%,/,-8.4%
CCOC(=O)C1CCC(CN(Cc2cccc(Br)c2)S(=O)(=O)c2ccc(C)cc2)CC1 (stereo not given),/,-22.0%[46 µM],/,/,/,/
N#C/C(=C/c1ccc(N2CCCCCC2)o1)c1ccc(Cl)cc1,13.1,?,-2.9%,7.94µM*,-4.1,?
Cc1ccccc1NC(=O)COc1ccc2c(c1)OC(C)(C)CC2=O,/,/,/,14.1µM*,/,/
Cc1c(/C(O)=C2/C(=O)C(=O)N(Cc3cccnc3)C2c2cccs2)cnn1-c1ccccc1 (stereo not given),?,-2.9%,2.5%,1.12µM*,8.2,20µM*
N#Cc1cccc(-c2nccc(-n3ccnc3)n2)c1,/,0.1%,/,?,/,/
Cc1ccc(-c2noc(CSc3nnnn3C3CCCCC3)n2)cc1,4.6,-4.6%,1.7%,14.1µM*,-16.6,-13.0%
Cc1nn(C)c2c1c(C(F)(F)F)cc(=O)n2C(C)C(=O)NCCC(C)C (stereo not given),/,6.8%[46 µM],/,/,/,/
CCCC(=O)Nc1cc(-c2nn(C)c(=O)c3ccccc23)ccc1N1CCOCC1,-7.5,9.1%,2.6%,28.2µM*,25.3,-12.9%
Cc1ccc(-n2ncc(C(=O)NCc3ccco3)c2C2CCN(C(=O)OC(C)(C)C)CC2)cc1,/,-16.6%[46 µM],/,/,/,/
C[C@H]1COC(=O)[C@H]2CCCN2C(=O)[C@@H](C)COC(=O)[C@H]2CCCN2C1=O,/,/,/,-8.0%[13.5 µM],/,/
O=[N+]([O-])c1ccc(C[n+]2ccc(Cc3ccccc3)cc2)cc1,/,/,3.9%,25.1µM*,/,/
CN(C)S(=O)(=O)c1cccc(C(=O)NC2CCCc3ccccc32)c1 (stereo not given),1.7,-0.6%,-4.6%,-4.8%,?,-0.8%
N#CCCN(Cc1cccnc1)C(=O)c1sc2cc(F)ccc2c1Cl,/,?,-2.1%,-3.1%,-5.8,7.08µM*
Cc1ccc(NC(=S)NC2CCN(Cc3ccccc3)CC2)cc1,/,7.8%,1.0%,?,-119.4*,-7.8%
Cc1cccc(/C=C2\CCC(=C3SCCCS3)C2=O)c1,7.7,0.9%,?,8.91µM*,68.7,-28.5%
CCn1c(SCC(=O)c2ccc(NS(=O)(=O)c3ccccc3)cc2)nnc1-c1cccs1,-5.8,-4.4%,3.0%,?,6.7,22.4µM*
